# Results: PubChem BioAssay (Tox21)
# Inconclusive results are not listed. A number with no mark means an inactive call. Activity calls are given as the source filed them. Calls follow the shape of the full dose curve. Non-standard residues stand in square brackets, D forms with d. Residues, ends and D or L forms follow the SMILES beside them. pGlu = O=C1CC[C@@H](C(=O)O)N1
# Target: Acetylcholinesterase (Homo sapiens) (UniProt P22303)
# Assay: Acetylcholinesterase (AChE) small molecule antagonists: colormetric cell-based qHTS assay (AID 1347395); also: nearly all actives have a fitted effect of over 30% in size
# Conditions: SH-SY5Y cells AChE activity, colorimetric (Ellman); series mostly up to 115 µM; activity, negative = inhibition: at the top concentration
# In short: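 Endogenous AChE of human neuroblastoma SH-SY5Y cells was measured with an Ellman-type DTNB/acetylthiocholine mix. Compound pretreatment lasted 30 min at 37 C; substrate reaction ran 90 min at 37 C.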
# % is scaled to controls: 0 for no effect and ±100 for the full control effect.
# Acetylcholinesterase (Homo sapiens), sequence (P22303 whole entry, looked up): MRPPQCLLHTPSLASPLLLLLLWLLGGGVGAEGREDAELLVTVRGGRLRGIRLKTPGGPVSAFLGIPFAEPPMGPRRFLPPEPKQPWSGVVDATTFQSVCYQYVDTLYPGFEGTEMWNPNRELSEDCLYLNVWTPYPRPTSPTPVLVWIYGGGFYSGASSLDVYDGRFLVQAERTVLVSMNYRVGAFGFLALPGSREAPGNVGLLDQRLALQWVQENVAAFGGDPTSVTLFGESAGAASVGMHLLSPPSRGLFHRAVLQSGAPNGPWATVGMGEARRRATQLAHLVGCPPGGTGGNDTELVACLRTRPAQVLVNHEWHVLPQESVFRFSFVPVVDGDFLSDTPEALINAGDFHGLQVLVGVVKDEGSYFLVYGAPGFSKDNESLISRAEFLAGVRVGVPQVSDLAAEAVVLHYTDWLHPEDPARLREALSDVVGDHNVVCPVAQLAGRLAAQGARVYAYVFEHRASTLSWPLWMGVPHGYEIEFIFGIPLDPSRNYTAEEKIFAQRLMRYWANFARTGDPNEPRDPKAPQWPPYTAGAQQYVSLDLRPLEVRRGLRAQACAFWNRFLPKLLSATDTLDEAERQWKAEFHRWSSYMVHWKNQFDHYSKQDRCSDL
Compound,Potency,"activity, negative = inhibition"
O=C1C(N(CO)C(=O)NCO)N(CO)C(=O)N1CO (stereo not drawn),inactive,
O=C1Nc2ccccc2C1(c1ccc(O)cc1)c1ccc(O)cc1,inactive,
Nc1ncnc(Nc2ccccc2)n1,,2.32% [at 52.9 µM]
Cc1cc(C)c(/C=C2\C(=O)Nc3ccccc32)[nH]1,,-0.182% [at 52.9 µM]
O=C(O)c1ccc(-n2nc(-c3ccccc3O)nc2-c2ccccc2O)cc1,,-1.35% [at 52.9 µM]
CC1CCCC(=O)C1=O (stereo not drawn),,1.72%
COc1ccccc1C=O,,1.99%
O=S(=O)(O)c1ccc(Cl)cc1,,1.26%
CC1(C)Cc2cccc(N)c2O1,,0.631%
C=C[C@@H](C)CCC=C(C)C,,-0.931%
C[C@]12CC[C@@H]3c4ccc(O)cc4CC[C@H]3[C@@H]1CC[C@@H]2OC(=O)CCC1CCCC1,inactive,
CC(C)c1ccc2c(C(C)C)cc(C(C)C)c(S(=O)(=O)O)c2c1,,1.68%
CCNC(=O)[C@@H]1CCCN1C(=O)[C@H](CCCN=C(N)N)NC(=O)[C@H](CC(C)C)NC(=O)CNC(=O)[C@H](Cc1ccc(O)cc1)NC(=O)[C@H](CO)NC(=O)[C@H](Cc1c[nH]c2ccccc12)NC(=O)[C@H](Cc1cnc[nH]1)NC(=O)[C@@H]1CCC(=O)N1 ([pGlu]HWSYGLRP-NHEt),,-1.98% [at 52.9 µM]
O=[N+]([O-])c1cccc(Cl)c1,inactive,
COC(=O)CCCCC(=O)O,,0.589%
CC(C)c1cc2c(cc1S(=O)(=O)O)[C@@]1(C)CCC[C@@](C)(C(=O)O)[C@@H]1CC2,,0.841% [at 52.9 µM]
NC(=O)c1cn(Cc2c(F)cccc2F)nn1,,-2.29% [at 52.9 µM]
CC1=C(C(=O)OC(C)C)C(c2cccc([N+](=O)[O-])c2)C(C(=O)OC2CN(C(c3ccccc3)c3ccccc3)C2)=C(N)N1 (stereo not drawn),,0.841% [at 52.9 µM]
